Source: PubChem BioAssay (National Center for Advancing Translational Sciences (NCATS))
FEN1 inhibitor: inhibitors of human flap endonuclease 1; AID 588795; Potency, µM (titrated, usually from 114 µM), most hits filed as inhibitors; 390,000 tested, 0.35% active; Recombinant FEN1 flap cleavage, fluorescence, 15 min; further: nearly all actives have a fitted effect of over 65% in size
Target sequence (P39748 whole entry, looked up): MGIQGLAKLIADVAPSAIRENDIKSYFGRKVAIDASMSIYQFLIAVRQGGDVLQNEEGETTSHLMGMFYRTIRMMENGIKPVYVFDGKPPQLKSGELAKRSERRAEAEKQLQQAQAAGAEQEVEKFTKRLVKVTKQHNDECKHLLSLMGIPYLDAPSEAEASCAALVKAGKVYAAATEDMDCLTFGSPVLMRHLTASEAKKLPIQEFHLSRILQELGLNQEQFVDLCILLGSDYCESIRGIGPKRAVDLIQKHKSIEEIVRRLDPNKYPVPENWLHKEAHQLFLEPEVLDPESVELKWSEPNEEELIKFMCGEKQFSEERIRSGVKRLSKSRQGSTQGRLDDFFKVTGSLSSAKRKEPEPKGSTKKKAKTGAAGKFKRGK
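Concentration–response screening of FEN1 (10 nM): 15 min compound preincubation at room temperature, reaction started with 50 nM substrate and read at 0 and 15 min. Corrected, normalized data were fitted by a four-parameter Hill equation.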
Pol iota inh: inhibitors of human DNA polymerase iota | Pol iota fluorescent replication assay, 10 min | Potency, µM (highest dose often 115 µM), hits mostly inhibitors | 390,000 tested, 1% active
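Pol iota at 10 nM preincubated 15 min with compounds at room temperature; reaction started with fluorescent substrate, 50 nM final. Fluorescence read kinetically at 0 and 10 min; buffer-only wells as negative control.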
POLB inh: inhibitors of human DNA polymerase beta; 340,000 tested, 1.3% active; Potency, µM (titrated, usually from 114 µM), most hits filed as inhibitors; Pol beta primer extension/strand displacement, fluorescence kinetic
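Pol beta (10 nM) and compounds were preincubated 15 min at room temperature, then 50 nM substrate (final) started primer extension/strand displacement. Reads were taken at 0 and 10 min; concentration-response data were fitted to a four-parameter Hill equation.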
POLH inh: inhibitors of human DNA polymerase eta | Q9Y253 | recombinant Pol eta, fluorescent DNA replication assay | Potency, µM (top dose mostly 114 µM), hits mostly inhibitors | 390,000 tested, 1.2% active
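Fluorescent replication assay: 50 nM final substrate added after a 15 min room-temperature compound preincubation with 10 nM enzyme. Signal taken at 0 min and again at 10 min.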
POLK inh: DNA polymerase kappa (human) inhibition | Potency, µM (titrated, usually from 107 µM), most hits filed as inhibitors | purified Pol kappa, fluorescent DNA synthesis assay, 10 min | AID 588579 | Q9UBT6 | 400,000 tested, 0.53% active
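Inhibition of 10 nM Pol kappa is measured by a fluorescent read-out at 0 and 10 min following addition of 50 nM substrate (final), with a 15-min room-temperature compound preincubation.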
WRN helicase inh: inhibitors of human WRN helicase. Potency, µM (top dose mostly 114 µM), usual class: inhibitors. WRN helicase unwinding, fluorescent forked duplex, kinetic. 360,000 tested, 0.46% active. Q14191; further: nearly all actives have a fitted effect of over 55% in size
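WRN at 20 nM final was preincubated with compound for 15 min at room temperature; reaction started with 100 nM forked duplex oligonucleotide carrying fluorophore and quencher plus 2 mM ATP (final). Unwinding followed kinetically by red fluorescence (ex 525/em 598 nm).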
Of the large screens only hits and unclear results are named; the others gave an inactive call. Sampled rows, rich in hits. Any-hit rate of the full collection: about 2.4%. The call rests on the fitted dose curve; in most records, active means well fitted curve in the direction sought with a large enough effect; inconclusive means small, poorly fitted or top-dose-only effect, or another doubt; inactive means no such curve, though single readings can be large; an effect the other way counts as inactive or inconclusive.

CCOc1cc2ccccc2cc1C(=O)OCC(=O)Nc1ccc(Br)cc1	none (no result: POLB inh, POLH inh, WRN helicase inh)
CC(C)(C)CC(C)(C)N=C1Nc2ccc(Cl)cc2NC12C[C@H]1CCC(=O)N3CC[C@@H](C2)[C@@H]13 (some centres not stated)	FEN1 inhibitor inconclusive (no result: POLB inh, POLH inh, WRN helicase inh)
CCOc1ccc2oc(C(=O)NNC(=O)c3ccccc3O)c(C)c2c1	Pol iota inh inconclusive, POLH inh 79µM (no result: POLB inh)
CCc1nc2nc(C)cc(Nc3cc(Cl)ccc3OC)n2n1	none (no result: WRN helicase inh)
COc1ccc(CCn2c(NN=C(C)C)nc3c2c(=O)[nH]c(=O)n3C)cc1	FEN1 inhibitor inconclusive, Pol iota inh inconclusive
Cc1cccc(NC(=O)CSc2nc(NS(=O)(=O)c3ccccc3)cc(=O)[nH]2)c1	Pol iota inh inconclusive, POLB inh 32µM
CC1=C(C#N)c2nc(N)c(C#N)c(C)c2/C1=C\c1ccc(C)cc1	none (no result: FEN1 inhibitor, Pol iota inh, POLH inh, POLK inh, WRN helicase inh)
COCCn1c(C)cc(C(=O)COC(=O)c2ccc3c(c2)NC(=O)CS3)c1C	POLH inh inconclusive
CN(Cc1ccccc1)C(=O)COC(=O)/C=C/c1ccco1	Pol iota inh inconclusive, POLB inh 14µM, POLH inh inconclusive, POLK inh inconclusive
O=c1cc(O)nc(SCc2ccccc2)n1-c1ccccc1	Pol iota inh inconclusive, POLK inh inconclusive
Cn1c(SCC(=O)Nc2ccc3nc(SCC(=O)NC4CC4)sc3c2)nnc1-c1ccccc1	Pol iota inh inconclusive
Cn1nnnc1SCCNCc1ccccc1OCc1ccccc1	POLB inh 28.2µM
CC/C(C)=N/Nc1nc(-c2cc3cccc(OC)c3oc2=O)cs1	Pol iota inh 50µM, POLH inh 50µM, POLK inh inconclusive, WRN helicase inh inconclusive
COC(=O)C1(C)CCCC2(C)C1CCC13OCC(CC21)C(O)(C(C)C)C3O (configuration not stated)	none (no result: FEN1 inhibitor, Pol iota inh, POLB inh, POLK inh)
O=C(N/N=C/c1ccc2ccccc2c1)c1ccc(COc2ccc3c(c2)CCC3)o1	FEN1 inhibitor inconclusive, POLB inh 35µM, POLH inh 10µM, WRN helicase inh inconclusive
NNC(=S)Nc1cccc(-c2n[nH]c(=S)o2)c1	FEN1 inhibitor 50.1µM, POLB inh inconclusive, POLH inh 79.4µM
Cc1noc(-c2ccc(N3CCCCC3C)c([N+](=O)[O-])c2)n1 (configuration not stated)	POLB inh 40µM (no result: WRN helicase inh)
Cc1ccc(S(=O)(=O)NCCc2csc(-c3cccc(F)c3)n2)cc1	none (no result: WRN helicase inh)
O=S(=O)(Nc1ncnc2sc3c(c12)CCC3)c1ccc(Cl)s1	Pol iota inh inconclusive, POLH inh 35µM
COc1ccc2cc(OCC(=O)NNC(=O)Nc3ccc(OC)c(OC)c3)ccc2c1	FEN1 inhibitor inconclusive, Pol iota inh 20µM, POLB inh 50.1µM, POLH inh inconclusive
C#CCOCCOCCOCCNc1nc(N2CCN(C(=O)CCCCCCCCCCNC(=O)[C@H]([C@@H](C)CC)n3cc(CCCCN=C(N)N)nn3)CC2)nc(N2CCN(C(=O)CCCCCCCCCCNC(=O)[C@H](CCCCN)n3cc(C)nn3)CC2)n1	FEN1 inhibitor 25.1µM, Pol iota inh inconclusive, POLH inh inconclusive, WRN helicase inh 28.2µM (no result: POLB inh)
CN(C)CC(CCC(CN(C)C)C(=O)c1ccccc1)C(=O)c1ccccc1 (configuration not stated)	Pol iota inh 22.4µM, WRN helicase inh inconclusive
CCOc1cc(N2CCOCC2)c(OCC)cc1NS(=O)(=O)c1cc(NC(C)=O)ccc1OC	Pol iota inh 25µM, POLB inh inconclusive, POLH inh inconclusive, POLK inh inconclusive
CCc1nc(SCC(=O)Nc2nccs2)c2oc3ccccc3c2n1	Pol iota inh 32µM, POLB inh 16µM, POLH inh inconclusive, WRN helicase inh inconclusive
COC(=O)c1c(C)oc2ccc(N(C(=O)Oc3ccccc3)S(=O)(=O)c3ccc(C(C)(C)C)cc3)cc12	POLB inh inconclusive (no result: WRN helicase inh)
N=c1c(S(=O)(=O)c2ccccc2)cc2c(=O)n3ccccc3nc2n1Cc1ccco1	Pol iota inh inconclusive, POLB inh 18µM, POLH inh inconclusive
Cc1cc(C)cc(N2CCn3c2nc2c3c(=O)n(CCc3ccccc3)c(=O)n2C)c1	none (no result: WRN helicase inh)
